Bioassay records: PubChem, National Center for Advancing Translational Sciences (NCATS)
This is one part of a sample in which hits are shown more often than they occur.
Caspase-7 inhib – blocks human caspase-7 allosterically or competitively; 75,000 tested, 0.02% active; Potency, µM (highest dose often 57.5 µM), usual class: inhibitors; P55210; recombinant caspase-7, Ac-DEVD-AFC fluorescence rate; AID 889; active = well fitted inhibition curve with a large enough effect in the main read-out, with a control signal flat, not every such curve was filed as active; inconclusive = small, poorly fitted or top-dose-only effect, or a change in a side signal
GBA mod – human lysosomal glucosylceramidase modulation; purified enzyme, resorufin glucoside fluorescence (screen aimed at inhibitors), 20 min; P04062; 48,000 tested, 1.1% active; AID 360; Potency, µM; in the data active = potency below about 15 µM; inconclusive = mostly about 16 µM to 33 µM;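 note: the screen sought inhibitors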
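Compounds titrated against 0.2 nM normal enzyme, 30 uM resorufin beta-D-glucopyranoside substrate, citrate/phosphate buffer with taurocholate and tween-20, pH 5.9. Reaction ran 20 min at room temperature; fluorescence (Ex 548/Em 600) gave AC50.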
Caspase-1 inhib – allosteric or competitive inhibitors of human caspase-1 | Caspase-1 enzyme, Ac-WEHD-AFC fluorogenic rate | Potency, µM (highest dose often 57.5 µM), usual class: inhibitors | P29466 | AID 900 | 75,000 tested, 0.03% active; active = well fitted inhibition curve with a large enough effect; inconclusive = small, poorly fitted or top-dose-only effect
Each line names hits and unclear results; the compound was inactive in the other large screens.

O=c1[nH]c(CN2CCN(C/C=C/c3ccccc3)CC2)nc2ccccc12	none
O=C(c1cc2ccccc2o1)N1CCN(c2ccccc2Cl)CC1	none
CCN1C(=O)[C@@H]2[C@H]3C(=CC[C@@H]2C1=O)C1(OCCCO1)[C@H]1O[C@@H]1[C@H]3O	none (no result: GBA mod)
Cc1cccc(-n2c(O)c(C=Nc3ccc4c(c3)OCO4)c3ccccc3c2=O)n1	Caspase-7 inhib inconclusive, Caspase-1 inhib inconclusive
Cc1cc(-c2nnc3sc(C4CCCCC4)nn23)n[nH]1	none
O=C(CCCc1nc(-c2ccc(Cl)cc2)no1)Nc1cccnc1	none (no result: GBA mod)
COc1ccc2[nH]cc(CCNc3ncnc4ccc(-c5c(C)noc5C)cc34)c2c1	none (no result: GBA mod)
Cc1ccccc1-c1cc(N2CCNCC2)ncn1	none (no result: GBA mod)
O=C(CSc1nnc2ccccn12)c1ccc2c(c1)OCCO2	none (no result: GBA mod)
CCn1c(=S)sc2c(=O)n(-c3ccccc3)c(SC)nc21	none
O=C(N/N=C1/C[C@@H](O)[C@@H](O)[C@@H]2[C@@H]3C(=O)N(Cc4ccccc4)C(=O)[C@H]3CC[C@H]12)OCc1ccccc1	none (no result: GBA mod)
CSC(N)=NCCCC(N)C(=O)O (stereo unspecified)	none (no result: GBA mod)
CS(=O)(=O)N1CCC2(CCCN(c3ccncc3)C2)CC1	none (no result: GBA mod)
CCCCN1CCc2c([nH]c3c(C)cccc23)C1=O	GBA mod 9.8
O=C(NCC1CCCO1)c1ccc2c(=O)n(CCc3ccccc3)c(=O)[nH]c2c1 (stereo unspecified)	none
CCOC(=O)c1c(C)[nH]c(C(=O)COC(=O)c2ccncc2)c1C	none
COc1ccccc1CNc1ccnc(-c2ccccc2C(F)(F)F)n1	none (no result: GBA mod)
COc1ccc2oc(=O)c(-c3nnc(NCc4ccco4)s3)cc2c1	Caspase-7 inhib inconclusive, GBA mod 9.9 (no result: Caspase-1 inhib)
Cc1onc(-c2ccccc2Cl)c1C(=O)Nc1ccc(F)c(F)c1	none
N=c1c2c3c(sc2ncn1CCN1CCOCC1)CCCCC3	GBA mod inconclusive
CCC(=O)N1CCN(c2ccc(NC(=O)c3cc4ccccc4o3)cc2Cl)CC1	GBA mod 3.2
O=C1CN(C(=O)c2ccco2)C(c2ccc(F)cc2)c2cc(Cl)ccc2N1 (stereo unspecified)	none
O=C1CN2C(=Nc3ccc(Cl)cc3C2c2ccccc2)CN1 (stereo unspecified)	GBA mod 1.3
O=C(Nc1ccc(-c2noc(CCc3ccccc3)n2)cc1)c1cccnc1	GBA mod 14
CC1CCCC(NC(=O)c2ccc3c(=O)n(CC4CCCO4)c(=O)[nH]c3c2)C1C (stereo unspecified)	GBA mod 1.6
Cc1onc(-c2ccccc2Cl)c1C(=O)Nc1cccc(-c2cn3cccnc3n2)c1	GBA mod 11
CCOC(=O)N(C)c1ccc(C(O)(C(F)(F)F)C(F)(F)F)cc1	GBA mod inconclusive
C=C(C)C(O)C(CC/C=C(\C)C(=O)OCC)OC (stereo unspecified)	none (no result: GBA mod)
CCOC(=O)OCC1OC(c2ccccc2)C=CC1Oc1ccc(F)cc1C (stereo unspecified)	none (no result: GBA mod)
C=C(C)C1CC[C@]2(CO)CC[C@@]3(C)[C@H](CCC4[C@@]5(C)CCC(O)C(C)(C)C5CC[C@@]43C)C12 (stereo partly specified)	none (no result: GBA mod)
C[C@@]12C(=O)OC(=O)[C@@]1(C)[C@H]1CC[C@@H]2O1	none (no result: GBA mod)
CCOc1cccc2cc(-c3nnc(NCc4ccco4)s3)c(=O)oc12	Caspase-7 inhib inconclusive (no result: Caspase-1 inhib)
CCCc1c(C)c2cccc(C)c2[nH]c1=O	none (no result: GBA mod)
CCOC(=O)c1c(C)[nH]c(C(=O)COC(=O)C2CC2C)c1C (stereo unspecified)	GBA mod 7.8
CCOC(=O)c1[nH]c(C)c(C(=O)Nc2ccc3c(c2)OCCO3)c1C	none
Fc1cc(Br)ccc1Nc1nc2ccccc2n2nnnc12	none (no result: GBA mod)
COc1ccc(N2CCN(Cc3cc(=O)oc4c3ccc3ccccc34)CC2)cc1	GBA mod 3.3
O=C(O)[C@@H]1CCN(Cc2oc(CO)cc(=O)c2O)C1	none (no result: GBA mod)
Fc1ccccc1N1CCN(c2nc3ccccc3n3nnnc23)CC1	GBA mod 13
CN(C)Cc1ccccc1-c1nc(N(C)C)c2ccccc2n1	none (no result: GBA mod)
c1ccc(C(CCN2CC3CCC(CC3)C2)c2ccccc2)cc1	none (no result: GBA mod)
CCCn1c(=N)n(CC(O)c2ccco2)c2ccccc21 (stereo unspecified)	none
CS(=O)(=O)c1sc2nc(-c3cccs3)cc(-c3ccccc3)c2c1N	Caspase-7 inhib inconclusive (no result: Caspase-1 inhib)
CC(C)c1ccc(NC(=O)C2CC(=O)N=C(N)S2)cc1 (stereo unspecified)	GBA mod 3.8
Nc1nc(N2CCN(C/C=C/c3ccccc3)CC2)nc2ccccc12	GBA mod 8.4
COc1ccc(OCCn2c(=N)n(CCO)c3ccccc32)cc1	GBA mod 4.3
C=CCSc1nc2c(N)ncnc2n1[C@@H]1O[C@H](CO)[C@@H](O)[C@@H]1O	none (no result: GBA mod)
O=C1OC2(c3cc(Br)c(O)c(Br)c3Oc3c2cc(Br)c(O)c3Br)c2c(Cl)c(Cl)c(Cl)c(Cl)c21	Caspase-1 inhib inconclusive (no result: GBA mod)
N=c1n(CCO)c2ccccc2n1CCOc1ccc(Cl)cc1Cl	none (no result: GBA mod)
O=C(O)C[C@@H]1CCCc2ccccc2[C@H]1O	none (no result: GBA mod)
Cc1cc(C(=O)CSc2nc3ccccc3o2)c(C)n1C1CC1	GBA mod 14
c1nc(NCCN2CCOCC2)c2c3c(sc2n1)CCCCC3	GBA mod 7.5
COc1ccc(N2CCN(Cc3cc(=O)oc4ccc(Cl)cc34)CC2)cc1	none
Cc1cccc(NC(=O)Cn2nnc(-c3cccs3)n2)c1C	none
CC1(C)S[C@@H]2[C@H](NC(=O)COc3ccccc3)C(=O)N2[C@H]1C(=O)O (tested in a mixture with another compound)	none (no result: GBA mod)
CCOC(=O)c1c(C)[nH]c(C(=O)COC(=O)CCC(=O)c2ccc3c(c2)OCCO3)c1C	GBA mod 11
Cc1cc(N=Cc2c(O)n(-c3ccc4c(c3)OCO4)c(=O)c3ccccc23)ccn1	Caspase-7 inhib inconclusive, GBA mod 11 (no result: Caspase-1 inhib)
N#CCSc1nc2c(sc(=S)n2Cc2ccco2)c(=O)n1-c1ccc(F)cc1	GBA mod 6
CNc1ccc(C(O)(C(F)(F)F)C(F)(F)F)cc1C(O)(C(F)(F)F)C(F)(F)F	GBA mod 13
C=CCn1c(C)cc(C(=O)CSc2nc3ccccc3o2)c1C	none
Cc1ccc(Cn2c(=N)n(CC(O)c3ccco3)c3ccccc32)cc1 (stereo unspecified)	GBA mod 10
O=C(Nc1ccc(N2CCN(C(=O)c3ccco3)CC2)c(Cl)c1)c1cc2ccccc2o1	GBA mod inconclusive
COc1cc(-c2nnc3sc(C4CCCCC4)nn23)cc(OC)c1OC	GBA mod 7
CC(=O)c1sc2nc(-c3cccs3)cc(C(F)(F)F)c2c1N	Caspase-7 inhib inconclusive, GBA mod 14, Caspase-1 inhib inconclusive
CCCC(=O)N1CCN(c2ccc(NC(=O)c3cc4ccccc4o3)cc2Cl)CC1	GBA mod 4.2
C=C1CCC2[C@](C)(CO)C(O)CC[C@]2(C)C1C/C=C1/C(=O)OCC1O (stereo partly specified)	none (no result: GBA mod)
CNC1=C(Cl)C(=O)c2ccncc2C1=O	Caspase-1 inhib inconclusive (no result: GBA mod)
CCc1ccc(NC(=O)C2CC(=O)N=C(N)S2)cc1 (stereo unspecified)	GBA mod inconclusive
O=C(O)c1cc(C(=O)C(=O)c2cc(C(=O)O)c(O)c3ccccc23)c2ccccc2c1O	none (no result: GBA mod)
COC(=O)[C@H](C)NC(=O)[C@@H](C)CO	none (no result: GBA mod)
COC(=O)c1sccc1NC(=O)Cn1nnc(-c2ccc(C)cc2)n1	GBA mod 15
